Compound activity from PubChem BioAssay.
AMA1 RON2 block = disrupts binding of P. falciparum AMA1 to RON2; AlphaScreen AMA1-biotinylated RON2 peptide binding; Potency, µM (highest dose often 58.2 µM), without a hit: at the highest dose activity change, negative = inhibition, usual class: inhibitors; actives 0.2% (n = 360,000); AID 720542;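 note: potency is the fitted concentration of half-maximal effect; 0% = vehicle wells and -100% = peptide control; nearly all actives have a fitted effect of over 45% in size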
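AMA1 (3D7) with his tag at 25 nM final met compounds first, then biotinylated RON2 peptide at 25 nM; detection used donor plus acceptor beads, 10 µg/mL apiece, read by AlphaScreen after 30 min at room temperature.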
Shiga inhibitor = inhibitors of Shiga toxin in Vero cells; Vero cells, Shiga toxin protein synthesis inhibition reporter; inhibition, % at 38.7 µM; actives 9.2% (n = 290,000); in the data active = inhibition mostly above about 28%, no sharp cut-off; inactive = mostly below about 43%; note: 0% is about no effect
Pf growth 48h = P. falciparum growth inhibition at 48 hours (one generation); P. falciparum luciferase growth in erythrocytes, 48 h; Potency, µM (doses to about 28.7 µM), without a hit: top-dose activity change, negative = inhibition, hits mostly inhibitors; actives 5.9% (n = 310,000); note: potency is the fitted concentration of half-maximal effect; % is set by controls: 0 for no effect and ±100 for the full control effect
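Parasite viability was followed by luminescence of a genomically integrated firefly luciferase. Cultures held 0.1% parasitemia at 2% hematocrit (final), incubated under 5% CO2 at 37 C.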
HCV inh = inhibitors of hepatitis C virus infection; Huh7.5.1 HCVcc-Cre infection, luciferase reporter, 44 h; Potency, µM (series often up to 41.8 µM), for inactives: top-dose activity change, negative = inhibition, actives largely listed as inhibitors; actives 3.4% (n = 340,000); AID 651820; note: potency is the fitted concentration of half-maximal effect; % is set by controls: 0 for no effect and ±100 for the full control effect
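Cells (1,000/well) were plated 4 h before compound, then infected with HCVcc-Cre virus (~0.5 moi). After 44 h further culture, infection was read as luciferase luminescence following a 15 min substrate incubation at room temperature.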
Cycloheximide cs = affects cycloheximide protein synthesis inhibition readout, counter-screen | cell reporter, cycloheximide protein synthesis inhibition counterscreen | max response, % | actives 12% (n = 300,000) | AID 2314; in the data active = max response mostly above about 13%, no sharp cut-off; inactive = mostly below about 14%; note: read at 38.3 µM for the half of the compounds with a filed dose; 0% is about no effect
Pf growth 96h = P. falciparum growth inhibition at 96 hours; P. falciparum luciferase reporter growth, 96 h; Potency, µM (top dose mostly 28.7 µM), without a hit: at the highest dose activity change, negative = inhibition, most hits filed as inhibitors; actives 6.9% (n = 320,000); note: potency is the fitted concentration of half-maximal effect; % is set by controls: 0 for no effect and ±100 for the full control effect
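Readout is luminescence from an integrated firefly luciferase in P. falciparum. Red cells, 2% hematocrit and 0.05% parasitemia final, were cultured with compound through two parasite generations (96 hours) at 37 C, 5% CO2.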
The depositor's hits bear a star; ? = inconclusive; · = no result given; [ ] = dose if it differs, or a comment. An excerpt weighted towards active compounds, which were near 21% of everything screened. Unless noted, calls come from the whole dose curve; as a rule, active = well fitted curve in the direction sought with a large enough effect; inconclusive = small, poorly fitted or top-dose-only effect, or another doubt; inactive = no such curve, though single readings can be large; an effect the other way counts as inactive or inconclusive.

SMILES | AMA1 RON2 block | Shiga inhibitor | Pf growth 48h | HCV inh | Cycloheximide cs | Pf growth 96h
Fc1ccc(N/N=C2/CCSc3sccc32)c(F)c1 | -4% | 28* | 63% | 9% | 15* | 0%
O=C(Nc1ccc(Nc2ccccc2)cc1)Nc1ccccc1Cl | -24% | 97* | 102% | -25% | 41* | 105%
COc1ccc(C(CC(=O)c2ccc3c(c2)OCO3)C(=O)O)cc1OC (centres undefined) | 0% | · | · | · | · | ·
C[C@@H]1CN([C@H](C)CO)S(=O)(=O)c2ccc(-c3ccc(C#N)cc3)cc2O[C@H]1CN(C)C(=O)Nc1cc(F)ccc1F | 0% | · | · | · | · | ·
COc1ccccc1Nc1nc(Cl)nc(Nc2ccccc2OC)n1 | -8% | 6 | -4% | 13µM* | 6 | -26%
CCN1CCN(C(=O)c2cc3c(=O)n(C)c4ccccc4c3n2C)CC1 | 18% | 14 | ? | -16% | -4 | -6%
CC(=O)c1ccc(-c2ccc([C@H]3[C@@H]4C=CCC[C@@]4(C)C(=O)N3Cc3ccccc3)c(F)c2)cc1 | -5% | -2 | 12µM* | ? | -3 | ?
CCN(CC)S(=O)(=O)c1cccc(C(=O)NCC2CCCCC2)c1 | 11% | 13 | -24% | -19% | -4 | ?
C=CCN1C(=O)/C(=c2\sc3nc(=O)c(Cc4ccccc4Cl)nn3c2=O)c2ccccc21 | -19% | 29 | -1% | -7% | -3 | -18%
O=C(c1ccccc1F)N1CCCc2ccccc21 | 0% | 55* | 21% | 5% | 29* | ?
COc1cc(/C=N/N=C(N)N)ccc1OCc1ccccc1Cl | -15% | 5 | 2.6µM* | 14µM* | 19 | 29%
Brc1ccccc1OCCOCCOc1cccc2cccnc12 | -6% | 24 | 9% | -26% | 2 | ?
Cc1ccc(NC(=O)c2cc(C)on2)cc1 | 7% | 62 | 110% | 8% | 56* | 0%
CCOC(=O)N1CCC(NC(=O)c2ccc3c(c2)N=C(CC)c2cc(C)ccc2S3)CC1 | 7% | -7 | ? | 3.2µM* | -2 | -5%
CCOC(=O)[C@]12CCCC=C1N(Cc1ccccc1)C(=O)[C@H](CC(=O)N1CCN(C(=O)C3CC3)CC1)C2 | 3% | · | · | · | · | ·
NS(=O)(=O)c1cccc(NC(=O)CSc2n[nH]c(-c3ccccc3Br)n2)c1 | 4% | · | · | -8% | · | ·
O=C(CSc1nnc(NC(=O)c2ccccc2Cl)s1)NC1CC1 | 6% | 61* | 95% | 11% | 39* | ?
Nc1c(Br)cc2oc(-c3ccccc3)nc2c1Br | -11% | 33 | 227% | 27% | 18* | 273%
COc1ccc(C(=O)N/N=C(/C)c2cccc(NC(=O)c3ccccc3F)c2)cc1 | 12% | 25 | 29% | ? | 20 | ?
O=C(Cn1ncc2c([nH]c3ccccc32)c1=O)N1CCCCC1 | 6% | 4 | 39% | 12% | 19 | 18%
CCOc1ccc(CNC(=O)C(C)n2ccc3cc(S(=O)(=O)N4CCCC4)ccc32)cc1 (centres undefined) | 0% | -2 | ? | ? | -3 | ?
c1ccc(Nc2c3c(nc4ccccc24)CCC3)cc1 | -7% | 1 | ? | ? | 1 | 9%
O=C(N/N=C/c1ccc(-c2cccc(C(F)(F)F)c2)o1)c1ccccc1Br | 96% | 74* | 1% | ? | 11* | 71%
COc1ccccc1NC(=O)CSc1nnc(C)n1CCc1ccccc1 | -6% | -2 | ? | 4% | 1 | 10µM*
CCOC(=O)C1=CCN(S(=O)(=O)c2ccc(C)cc2)C1c1cccc(Cl)c1 (centres undefined) | 6% | · | · | · | · | ·
SMILES | AMA1 RON2 block | Shiga inhibitor | Pf growth 48h | HCV inh | Cycloheximide cs | Pf growth 96h
CC(=O)OCCCCCCCCCCC[N+]1(C)CCCCC1 | -7% | -5 | ? | 14% | -2 | 45%
Cc1nc(/C(N)=N/OC(=O)c2ccccc2Cl)c(C(F)(F)F)o1 | 10% | 91* | 93% | 0% | 52* | 96%
CCN(CC)S(=O)(=O)c1ccc(N2CCN(S(=O)(=O)c3ccccc3)CC2)nc1 | 9% | -2 | ? | 16% | -10 | -11%
COC(=O)[C@]12CCCCC=C1N(Cc1ccccc1)C(=O)[C@H](CC(=O)NCc1ccccc1)C2 | 19% | · | · | · | · | ·
N/C(=N\OC(=O)COc1ccc(Br)cc1)c1cccc([N+](=O)[O-])c1 | -10% | -9 | 11% | 19% | 5 | 13%
CNC(=O)c1cc(Nc2nnc(C)c3ccccc23)ccc1OC | 5% | 45 | 0% | 2% | 3 | ·
CC1=NN(c2ccccc2)C(=O)/C1=C/C=C/C=C/N(C)C | ? | 32 | 17% | ? | -3 | -7%
Cc1ccc(OCCC(=O)OCC(=O)NC2CCS(=O)(=O)C2)cc1 (centres undefined) | -1% | · | 1% | -4% | · | 13%
O=C(Nc1ccc(-c2cn3ccccc3n2)cc1)c1cccs1 | -21% | 54* | 160% | ? | 33* | -17%
O=C(CN1CCN(c2ccc(F)cc2)CC1)Nc1nccs1 | 12% | -4 | 1%[0.00184 µM] | -6% | -3 | 2%
COc1cccc(Cn2c(C3CC3)nc3ccc(NC(=O)c4ccco4)cc3c2=O)c1 | · | 30 | 3.7µM* | ? | 12 | ·
CCC(=O)Nc1ccccc1Sc1ncnc2scc(-c3ccccc3)c12 | 0% | -15 | 13µM* | -13% | -4 | 4.7µM*
O=C(CC1Nc2ccccc2NC1=O)NCC1COc2ccccc2O1 (centres undefined) | -4% | 14 | 12µM* | 7% | 9 | 11%
Cc1ccc(-n2nc3c(=O)n(CC(=O)NC4CCCCCC4)nc(C)c3c2C)cc1 | 14% | -4 | 15% | -18% | 5 | 13µM*
CCC(C)c1ccccc1N1CC(C(=O)Nc2ccc(C)c(S(=O)(=O)N3CCOCC3)c2)CC1=O (centres undefined) | 6% | · | 13µM* | 3% | · | ?
COc1ccc(C)cc1NC(=O)c1cccc(-c2ccc(OC(C)=O)cc2)c1 | -16% | -10 | -21% | ? | 1 | -23%
O=C(N/N=C/C=C\c1ccc([N+](=O)[O-])cc1)c1cccnc1 | 55% | 12 | 20% | 2% | -1 | 31%
CCn1c2ccccc2c2cc(NC(=O)C(C)Oc3ccc(OC)cc3)ccc21 (centres undefined) | -8% | -3 | ? | ? | 1 | 5.9µM*
COc1ccc(N2CCN(CC(O)COC(c3ccc(F)cc3)c3ccc(F)cc3)CC2)cc1 (centres undefined) | 28µM* | -3 | 9.3µM* | ? | -3 | 15µM*
CN(C)C(CNC(=O)c1ccc(Cl)c(S(=O)(=O)N2CCCCCC2)c1)c1ccccc1 (centres undefined) | -7% | · | 5.2µM* | 6.3µM* | · | ?
CCCOc1ccc(C(=O)Nc2ccc(N3CCN(C(C)=O)CC3)cc2)cc1 | -11% | 52 | ? | ? | 4 | -17%
Cc1c(C(=O)OCC2CCCO2)[nH]c2c1C(=O)CC(c1ccco1)C2 (centres undefined) | -13% | 17 | ? | ? | 7 | ·
O=C(CCOc1ccccc1)Nc1ccnn1C1CCN(Cc2ccc(O)cc2)CC1 | -1% | -30 | 9.3µM* | -1% | -1 | 24%
CN1CCN(C(=O)C2=C[C@@H](c3ccc4c(c3)OCO4)C[C@@H](OCc3ccc(CO)cc3)O2)CC1 | 19% | -4 | -12% | -7% | -1 | -16%
